Compounds without any hit were thinned out: in the full panel of roughly 79,000, 15% have a hit. Activity calls are given as the source filed them. No stated cut-off is given here; in the data, active means growth inhibition above about 70%; inactive means the rest.
Assays:
[1] = NCI Yeast Anticancer Drug Screen. Data for the rad52 strain (AID 147);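 further: 0% = growth of vehicle-treated control cultures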; settings: S. cerevisiae rad52 mutant growth inhibition, hits give high values
Summary of the method: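 Screen used a yeast mutant impaired in DNA repair. After compound exposure, growth was measured. Values reflect inhibition compared with vehicle-treated cells.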

[2] = NCI Yeast Anticancer Drug Screen. Data for the wt1 strain (AID 149);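 further: 0% = growth of vehicle-treated wt1 cultures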; settings: S. cerevisiae wt1 strain (SPY 50644) growth inhibition, hits give high values
Summary of the method: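 wt1 strain grown with compound or vehicle; inhibition taken from the growth difference.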

[3] = NCI Yeast Anticancer Drug Screen. Data for the rad50EPP+ strain (AID 151);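 further: 0% = growth of vehicle-treated control cultures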; settings: S. cerevisiae rad50 mutant strain, hits give high values
Summary of the method: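 Exposing the rad50EPP+ strain to each compound, growth was compared with vehicle-only cultures to give inhibition.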

[4] = NCI Yeast Anticancer Drug Screen. Data for the mgt1 strain (AID 153); settings: S. cerevisiae mgt1 mutant growth inhibition, hits give high values
Summary of the method: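 Genetically defined yeast (mgt1) treated with compound; inhibition of growth expressed against vehicle-treated controls.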

[5] = NCI Yeast Anticancer Drug Screen. Data for the rad50 strain (AID 155);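 further: 0% = growth of vehicle-only cultures of the same strain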; settings: S. cerevisiae rad50 strain growth inhibition, hits give high values
Summary of the method: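 DNA repair mutant yeast, compound exposure, growth read-out; inhibition is taken relative to vehicle.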

[6] = NCI Yeast Anticancer Drug Screen. Data for the mec2-1 strain (AID 157); settings: S. cerevisiae mec2-1 strain, hits give high values
Summary of the method: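 Readout is yeast growth inhibition, normalised to vehicle-treated controls, in the mec2-1 strain exposed to compound.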

[7] = NCI Yeast Anticancer Drug Screen. Data for the rad14 strain (AID 159);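 further: 0% = growth of vehicle-treated control cultures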; settings: S. cerevisiae rad14 strain growth inhibition, hits give high values
Summary of the method: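 DNA repair-defective yeast, compound-exposed; % growth inhibition derived by comparison with vehicle-treated controls.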

[8] = NCI Yeast Anticancer Drug Screen. Data for the sgs1 mgt1 strain (AID 161);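 further: 0% = growth of cultures given vehicle only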; settings: S. cerevisiae sgs1 mgt1 strain, hits give high values
Summary of the method: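 Growth of a repair-deficient yeast mutant was monitored after compound treatment and expressed as inhibition relative to vehicle-treated cultures.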

[9] = NCI Yeast Anticancer Drug Screen. Data for the cln2 rad14 strain (AID 165);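 further: 0% = growth equal to vehicle treated cultures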; settings: S. cerevisiae cln2 rad14 strain, hits give high values
Summary of the method: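 Relative to vehicle controls, growth inhibition of compound-treated cln2 rad14 yeast was recorded.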

[10] = NCI Yeast Anticancer Drug Screen. Data for the bub3 strain (AID 167); settings: S. cerevisiae bub3 mutant strain, hits give high values
Summary of the method: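 In this screen, a yeast mutant lacking normal mitotic checkpoint function is challenged with compound. Relative growth versus vehicle gives the inhibition value.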

[11] = NCI Yeast Anticancer Drug Screen. Data for the wt2 strain (AID 169);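 further: 0% = growth of vehicle-treated yeast cultures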; settings: S. cerevisiae wt2 strain growth inhibition, hits give high values
Summary of the method: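 Values express reduction in yeast growth under compound treatment, referenced to vehicle-treated cells.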

[12] = NCI Yeast Anticancer Drug Screen. Data for the mlh1 strain (AID 171);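 further: 0% = growth of vehicle-treated control cultures of the same strain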; settings: S. cerevisiae mlh1 strain growth inhibition, hits give high values
Summary of the method: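 Steps: expose the defined-mutant yeast strain to compound; expose a parallel culture to vehicle; measure growth; express compound effect as inhibition relative to the vehicle culture.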

[13] = NCI Yeast Anticancer Drug Screen. Data for the sgs1 strain (AID 173);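 further: 0% = growth of vehicle-only control cultures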; settings: S. cerevisiae sgs1 mutant, hits give high values
Summary of the method: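 Treat defined-mutant yeast with compound; measure growth; calculate inhibition relative to vehicle-treated cells.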

[14] = NCI Yeast Anticancer Drug Screen. Data for the mlh1 rad18 strain (AID 175); settings: S. cerevisiae mlh1 rad18 strain growth inhibition, hits give high values
Summary of the method: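 Test agents were incubated with a yeast strain of defined genotype (DNA damage repair defect). Inhibition of growth was derived by comparison with vehicle-exposed cultures.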

[15] = NCI Yeast Anticancer Drug Screen. Data for the rad18 strain (AID 177); settings: S. cerevisiae rad18 mutant growth inhibition, hits give high values
Summary of the method: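 A genetically defined yeast mutant impaired in DNA damage repair was treated with test compounds, then its growth was measured against cultures receiving vehicle alone.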

[16] = NCI Yeast Anticancer Drug Screen. Data for the CLN2oe strain (AID 163);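 further: 0% = growth of vehicle-only control cultures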; settings: S. cerevisiae CLN2oe strain, hits give high values
Summary of the method: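 Values reflect how much compound exposure reduced yeast growth, referenced to vehicle-exposed cells. Assay organism is a strain with a defined genetic change affecting cell-cycle control.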

[17] = at 5.0 µM (retest, dose inferred, filed as 0.5)
[18] = at 50.0 µM (retest, dose inferred, filed as 5.0)

Measured: growth inhibition

Cc1ccc(CCC2=CCCc3c2ccc2ccccc32)cc1
inactive: [1]; at 1.2 µM -1% | [1]; at 3.7 µM -3% | [1]; at 11.0 µM 0% | [1]; at 33.0 µM 1% | [1]; at 100.0 µM 0% | [2]; at 1.2 µM -3% | [2]; at 3.7 µM -4% | [2]; at 11.0 µM -5% | [2]; at 33.0 µM -8% | [2]; at 100.0 µM -9% | [3]; at 1.2 µM -3% | [3]; at 3.7 µM 5% | [3]; at 11.0 µM 13% | [3]; at 33.0 µM 40% | [3]; at 100.0 µM 58% | [4]; at 1.2 µM -4% | [4]; at 3.7 µM -3% | [4]; at 11.0 µM -3% | [4]; at 33.0 µM -8% | [4]; at 100.0 µM -39% | [5]; at 1.2 µM -1% | [5]; at 3.7 µM -2% | [5]; [17] -7% | [5]; at 11.0 µM 0% | [5]; at 33.0 µM -1% | [5]; [18] -25% | [5]; at 50.0 µM 11.1% | [5]; at 100.0 µM 2% | [6]; at 1.2 µM -4% | [6]; at 3.7 µM -5% | [6]; [17] 44% | [6]; at 11.0 µM -5% | [6]; at 33.0 µM -4% | [6]; [18] 31% | [6]; at 50.0 µM 6.45% | [6]; at 100.0 µM 5% | [7]; at 1.2 µM -4% | [7]; at 3.7 µM -4% | [7]; at 11.0 µM 0% | [7]; at 33.0 µM 6% | [7]; at 100.0 µM 13% | [8]; [17] 5% | [8]; [18] 10% | [8]; at 50.0 µM 33% | [9]; [17] 6% | [9]; [18] -10% | [9]; at 50.0 µM 16.8% | [10]; at 1.2 µM -4% | [10]; at 3.7 µM -2% | [10]; [17] 63% | [10]; at 11.0 µM -4% | [10]; at 33.0 µM 5% | [10]; at 50.0 µM 33.8% | [10]; at 100.0 µM 15% | [11]; at 1.2 µM -3% | [11]; at 3.7 µM -5% | [11]; at 11.0 µM -5% | [11]; at 33.0 µM -8% | [11]; at 100.0 µM -8% | [12]; at 1.2 µM -3% | [12]; at 3.7 µM -4% | [12]; at 11.0 µM -4% | [12]; at 33.0 µM -1% | [12]; at 100.0 µM 4% | [13]; at 1.2 µM -5% | [13]; at 3.7 µM -4% | [13]; at 11.0 µM -1% | [13]; at 33.0 µM 0% | [13]; at 100.0 µM 3% | [14]; [17] 38% | [14]; [18] 16% | [14]; at 50.0 µM 16.9% | [15]; at 1.2 µM -4% | [15]; at 3.7 µM -1% | [15]; at 11.0 µM -2% | [15]; at 33.0 µM -2% | [15]; at 100.0 µM 2%
active: [10]; [18] 84%

CCCN(CCC)CC(O)c1cc(-c2ccc(Cl)cc2)nc2c(C)c(Cl)ccc12 (stereo not drawn)
active: [1]; at 11.0 µM 98% | [1]; at 33.0 µM 96% | [1]; at 100.0 µM 93% | [2]; at 11.0 µM 98% | [2]; at 33.0 µM 98% | [2]; at 100.0 µM 97% | [3]; at 11.0 µM 85% | [3]; at 33.0 µM 96% | [3]; at 100.0 µM 96% | [4]; at 11.0 µM 99% | [4]; at 33.0 µM 98% | [4]; at 100.0 µM 96% | [5]; at 11.0 µM 98% | [5]; at 33.0 µM 96% | [5]; [18] 95% | [5]; at 50.0 µM 98.4% | [5]; at 100.0 µM 93% | [6]; at 11.0 µM 99% | [6]; at 33.0 µM 98% | [6]; [18] 98% | [6]; at 50.0 µM 98.9% | [6]; at 100.0 µM 96% | [7]; at 11.0 µM 99% | [7]; at 33.0 µM 98% | [7]; at 100.0 µM 97% | [16]; at 11.0 µM 97% | [16]; at 33.0 µM 98% | [16]; at 100.0 µM 94% | [9]; [18] 93% | [9]; at 50.0 µM 97.6% | [10]; at 11.0 µM 99% | [10]; at 33.0 µM 97% | [10]; [18] 96% | [10]; at 50.0 µM 97.4% | [10]; at 100.0 µM 94% | [11]; at 11.0 µM 99%
inactive: [1]; at 1.2 µM -2% | [1]; at 3.7 µM 2% | [2]; at 1.2 µM -1% | [2]; at 3.7 µM -3% | [3]; at 1.2 µM -2% | [3]; at 3.7 µM 1% | [4]; at 1.2 µM -2% | [4]; at 3.7 µM -3% | [5]; at 1.2 µM -3% | [5]; at 3.7 µM 7% | [5]; [17] 34% | [6]; at 1.2 µM -6% | [6]; at 3.7 µM -8% | [6]; [17] 9% | [7]; at 1.2 µM -2% | [7]; at 3.7 µM 13% | [16]; at 1.2 µM -3% | [16]; at 3.7 µM -3% | [9]; [17] 9% | [10]; at 1.2 µM -5% | [10]; at 3.7 µM -6% | [10]; [17] 6% | [11]; at 1.2 µM -3% | [11]; at 3.7 µM -7%

Source: PubChem BioAssay (NCI)
